# About 83,000 compounds went through this panel and 20% of them were active in at least one assay; those are over-represented in the sample as a whole.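 In brief: 96-well plates, 48 h treatment, single concentration, percent growth endpoint.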 A number with no mark means an inactive call. Calls of active or inactive are those of the source. The calls were made as follows: active = growth percent below 10; inactive = the rest.
# System: SF-539 CNS
# Experiment: NCI-60 one-dose screen, 48 h (100 = growth as untreated, 0 = no growth, -100 = all killed)
# Conditions: 10 µM unless noted
row,SMILES,growth
1,CCN(CC)S(=O)(=O)c1ccc2[nH]c(=O)cc(C(=O)Nc3ccc(OC)cc3OC)c2c1,133%
2,COc1ccc(/C=C/C(=O)OCC(=O)NNC(=O)c2ccccc2)cc1OC,91%
3,COc1ncc(-c2ccc3ncnc(Nc4cccc(Cl)c4)c3c2)cc1N(S(C)(=O)=O)S(C)(=O)=O,76.2%
4,Cc1c(C(=O)NCc2ccccc2)[n+](=O)c2cc(F)ccc2n1[O-],103%
5,COc1cc(Br)c(OC)cc1Br,93.6%
6,CN1CCN(CCCOc2ccc3nc(Nc4ccc(C(F)(F)F)c(Cl)c4)ccc3c2)CC1,-49% (active)
7,CC(=O)c1cc(C(=O)c2ccc3c(c2)Sc2ccccc2N3)c2cc(C)ccn12,-32.5% (active)
8,Cc1cc(C(=O)O)c(N)c(C)n1,102%
9,c1ccc2c(c1)Oc1ccccc1C2C1c2ccccc2Oc2ccccc21,96.5%
10,CC/C=C\C[C@H](O)C/C=C1/C(=O)C(Cl)=C[C@@H]1C/C=C\CCCC(=O)O,66%
11,O=C(Nc1ccc(I)cc1)c1cc([N+](=O)[O-])ccc1O,20.4%
12,O=C(CSc1nc(-c2ccc(Cl)cc2)cn1-c1ccc(Cl)cc1)c1ccc(Br)cc1,84.7%
13,N#CC1=C(N)n2nc(-c3ccncc3)nc2NC1c1cccc2ccccc12 (stereo unspecified),88.2%
14,Cc1ccc2nc(-c3c(CCCO)noc3N)[nH]c(=O)c2c1,97.3%
15,COc1ccc(/C(=N\O)c2cc(OC)c(OC)c(OC)c2)c(OC)c1N,-35.2% (active)
16,CCOc1ccc(/C=C/C=N/NC(N)=S)cc1,74.3%
17,C=C1C(=O)O[C@H]2[C@H]1CC/C(COC(=O)NCCc1cccc(OC)c1)=C\CC[C@@]1(C)O[C@@H]21,38.9%
18,Cc1c(C2=NNC(c3ccc4c(c3)OCO4)C2)[n+]([O-])c2ccccc2[n+]1[O-] (stereo unspecified),96.2%
19,O=S(=O)(NCCCNc1cc(-c2cn(-c3ccccc3)nc2-c2cccc(O)c2)ccn1)c1ccc(Br)cc1,18.9%

row,SMILES,growth
1,COc1cccc2nc(Nc3ccc(NC(=O)c4ccc5ncccc5c4)cc3)ccc12,48.1%
2,COc1ncc(-c2ccc3ncnc(Nc4cccc(Cl)c4)c3c2)cc1NS(=O)(=O)CCN1CCOCC1,-18.9% (active)
3,O=C(OCCCCOC(=O)n1cnc2ccccc21)n1cnc2ccccc21,102%
4,Cc1cc(C)c2c(=O)[nH]c(SCC(=O)Nc3cccc(S(=O)(=O)N(C)C)c3)nc2n1,97.3%
5,Cc1ccc(S(=O)(=O)OCC(=O)Nc2ccc(C(=O)O)c(O)c2)cc1,96.1%
6,CN(C)c1nc(N)c(N=O)c(N)n1,110%
7,Cc1nc2scc(-c3ccccc3)n2c(=O)c1CCO,100%
8,Cc1ccc2c(c1)C(C)Cc1c(ncnc1-n1cnc3ccccc31)N2C (stereo unspecified),-33.1% (active)
9,O=S(=O)(NCCNc1cc(-c2cn(-c3ccccc3)nc2-c2ccccc2)ccn1)c1cccc2ccccc12,56.9%
10,CCCCCCOc1ccc(C2(Cl)c3ccccc3N(C)c3ccccc32)cc1,89.3%
11,CN(C)C1CCC(NC2=CC(=O)C=CC2=O)CC1 (stereo unspecified),112%
12,CC(=O)N1Cc2ccccc2C(C)Cc2cc(Cl)ccc21 (stereo unspecified),107%
13,NC(N)=NC(N)=Nc1ccccc1-c1ccccc1,110%
14,Cc1oc2ncnc(Nc3ccccc3)c2c1C(=O)NCCO,88.6%
15,Cc1cc(NC(=O)COC(=O)c2sc3cc(F)ccc3c2Cl)no1,105%
16,CC1(C)OC2COC3(C(=O)O)OC(C)(C)OC3C2O1 (stereo unspecified),101%
17,C/C(=C\c1csc(C)n1)[C@@H]1C[C@@H]2O[C@]2(C)CCC[C@H](C)[C@H](O)[C@@H](C)C(=O)C(C)(C)[C@@H](O)CC(=O)N1,-87.4% (active)
18,COc1cc2c(cc1OCCCCn1c(-c3cc(=O)c4ccccc4o3)nc3ccccc31)N=C[C@@H]1CCCN1C2=O,118%
19,COc1cc(-c2csc(NC(=O)c3cc(C(F)(F)F)cc(C(F)(F)F)c3)n2)cc(OC)c1OC,56%

# System: M14 melanoma
# Experiment: as above
# Conditions: 10 µM unless noted
row,SMILES,growth
1,CCN(CC)S(=O)(=O)c1ccc2[nH]c(=O)cc(C(=O)Nc3ccc(OC)cc3OC)c2c1,109%
2,COc1ccc(/C=C/C(=O)OCC(=O)NNC(=O)c2ccccc2)cc1OC,107%
3,COc1ncc(-c2ccc3ncnc(Nc4cccc(Cl)c4)c3c2)cc1N(S(C)(=O)=O)S(C)(=O)=O,73.7%
4,Cc1c(C(=O)NCc2ccccc2)[n+](=O)c2cc(F)ccc2n1[O-],99.5%
5,COc1cc(Br)c(OC)cc1Br,91.5%
6,CN1CCN(CCCOc2ccc3nc(Nc4ccc(C(F)(F)F)c(Cl)c4)ccc3c2)CC1,-19.8% (active)
7,CC(=O)c1cc(C(=O)c2ccc3c(c2)Sc2ccccc2N3)c2cc(C)ccn12,17.2%
8,Cc1cc(C(=O)O)c(N)c(C)n1,102%
9,c1ccc2c(c1)Oc1ccccc1C2C1c2ccccc2Oc2ccccc21,99.1%
10,CC/C=C\C[C@H](O)C/C=C1/C(=O)C(Cl)=C[C@@H]1C/C=C\CCCC(=O)O,35.7%
11,O=C(Nc1ccc(I)cc1)c1cc([N+](=O)[O-])ccc1O,31.3%
12,O=C(CSc1nc(-c2ccc(Cl)cc2)cn1-c1ccc(Cl)cc1)c1ccc(Br)cc1,89.1%
13,N#CC1=C(N)n2nc(-c3ccncc3)nc2NC1c1cccc2ccccc12 (stereo unspecified),90.1%
14,Cc1ccc2nc(-c3c(CCCO)noc3N)[nH]c(=O)c2c1,107%
15,COc1ccc(/C(=N\O)c2cc(OC)c(OC)c(OC)c2)c(OC)c1N,7.17% (active)
16,CCOc1ccc(/C=C/C=N/NC(N)=S)cc1,95.7%
17,C=C1C(=O)O[C@H]2[C@H]1CC/C(COC(=O)NCCc1cccc(OC)c1)=C\CC[C@@]1(C)O[C@@H]21,29.9%
18,Cc1c(C2=NNC(c3ccc4c(c3)OCO4)C2)[n+]([O-])c2ccccc2[n+]1[O-] (stereo unspecified),99.6%
19,O=S(=O)(NCCCNc1cc(-c2cn(-c3ccccc3)nc2-c2cccc(O)c2)ccn1)c1ccc(Br)cc1,0.533% (active)

row,SMILES,growth
1,COc1cccc2nc(Nc3ccc(NC(=O)c4ccc5ncccc5c4)cc3)ccc12,92.6%
2,COc1ncc(-c2ccc3ncnc(Nc4cccc(Cl)c4)c3c2)cc1NS(=O)(=O)CCN1CCOCC1,18.1%
3,O=C(OCCCCOC(=O)n1cnc2ccccc21)n1cnc2ccccc21,102%
4,Cc1cc(C)c2c(=O)[nH]c(SCC(=O)Nc3cccc(S(=O)(=O)N(C)C)c3)nc2n1,100%
5,Cc1ccc(S(=O)(=O)OCC(=O)Nc2ccc(C(=O)O)c(O)c2)cc1,95.4%
6,CN(C)c1nc(N)c(N=O)c(N)n1,111%
7,Cc1nc2scc(-c3ccccc3)n2c(=O)c1CCO,101%
8,Cc1ccc2c(c1)C(C)Cc1c(ncnc1-n1cnc3ccccc31)N2C (stereo unspecified),18.1%
9,O=S(=O)(NCCNc1cc(-c2cn(-c3ccccc3)nc2-c2ccccc2)ccn1)c1cccc2ccccc12,42.9%
10,CCCCCCOc1ccc(C2(Cl)c3ccccc3N(C)c3ccccc32)cc1,12.9%
11,CN(C)C1CCC(NC2=CC(=O)C=CC2=O)CC1 (stereo unspecified),107%
12,CC(=O)N1Cc2ccccc2C(C)Cc2cc(Cl)ccc21 (stereo unspecified),103%
13,NC(N)=NC(N)=Nc1ccccc1-c1ccccc1,108%
14,Cc1oc2ncnc(Nc3ccccc3)c2c1C(=O)NCCO,106%
15,Cc1cc(NC(=O)COC(=O)c2sc3cc(F)ccc3c2Cl)no1,102%
16,CC1(C)OC2COC3(C(=O)O)OC(C)(C)OC3C2O1 (stereo unspecified),99.9%
17,C/C(=C\c1csc(C)n1)[C@@H]1C[C@@H]2O[C@]2(C)CCC[C@H](C)[C@H](O)[C@@H](C)C(=O)C(C)(C)[C@@H](O)CC(=O)N1,-44.1% (active)
18,COc1cc2c(cc1OCCCCn1c(-c3cc(=O)c4ccccc4o3)nc3ccccc31)N=C[C@@H]1CCCN1C2=O,105%
19,COc1cc(-c2csc(NC(=O)c3cc(C(F)(F)F)cc(C(F)(F)F)c3)n2)cc(OC)c1OC,32.3%

# From PubChem BioAssay (NCI)
